# Assay results from PubChem BioAssay (NCI).
# The panel holds about 83,000 compounds, 20% with a hit somewhere; the sample as a whole holds those more often.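 Results are percent growth after 48 hours of single-concentration exposure. 100 means growth as in untreated cells, lower positive values show inhibition; negative values down to -100 show cell death.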 Unmarked numbers belong to inactive results. The source made the active and inactive calls. The calls were made as follows: active = growth percent below 10; inactive = the rest.
# Assays:
# Assay in all cases: NCI-60 one-dose screen, 48 h (100 = growth as untreated, 0 = no growth, -100 = all killed)
# Conditions in all cases: 10 µM
# HCT-15 colon = system: HCT-15 colon
# HT29 colon = system: HT29 colon
# SNB-75 CNS = system: SNB-75 CNS
# SNB-19 CNS = system: SNB-19 CNS
# U251 CNS = system: U251 CNS
# PC-3 prostate = system: PC-3 prostate
# SK-MEL-5 melanoma = system: SK-MEL-5 melanoma
# UACC-62 melanoma = system: UACC-62 melanoma
# LOX IMVI melanoma = system: LOX IMVI melanoma
# SK-MEL-28 melanoma = system: SK-MEL-28 melanoma
# SK-MEL-2 melanoma = system: SK-MEL-2 melanoma
# EKVX NSCLC = system: EKVX NSCLC
# SN12C renal = system: SN12C renal
# UO-31 renal = system: UO-31 renal
# TK-10 renal = system: TK-10 renal
# ACHN renal = system: ACHN renal
# CAKI-1 renal = system: CAKI-1 renal
# A498 renal = system: A498 renal
# MOLT-4 leukemia = system: MOLT-4 leukemia
# CCRF-CEM leukemia = system: CCRF-CEM leukemia
SMILES,growth (HCT-15 colon),growth (HT29 colon),growth (SNB-75 CNS) [%],growth (SNB-19 CNS) [%],growth (U251 CNS),growth (PC-3 prostate) [%],growth (SK-MEL-5 melanoma),growth (UACC-62 melanoma),growth (LOX IMVI melanoma),growth (SK-MEL-28 melanoma),growth (SK-MEL-2 melanoma) [%],growth (EKVX NSCLC) [%],growth (SN12C renal) [%],growth (UO-31 renal) [%],growth (TK-10 renal) [%],growth (ACHN renal) [%],growth (CAKI-1 renal) [%],growth (A498 renal),growth (MOLT-4 leukemia),growth (CCRF-CEM leukemia) [%]
CCN1CCOC1C(C)C (configuration not stated),105%,99.3%,99.8,113,102%,93.4,106%,105%,102%,108%,95.3,107,99.8,79.5,130,102,98.2,98.8%,94.3%,–
Cc1cc(=O)oc2cc(OCc3cn(CC(O)CO)nn3)ccc12 (configuration not stated),105%,115%,132,105,100%,110,25.5%,97.4%,103%,128%,115,97,102,–,105,105,109,-3.54% (active),98.6%,92.5
COc1ccc2nc(/C=C/c3ccc(N(C)C)cc3)sc2c1,93.8%,93.3%,92.3,131,90.7%,98.9,90.1%,94.7%,91.5%,109%,101,96.9,91.4,–,103,104,97.6,71.7%,77.7%,82.6
O=C(O)CCCCSCCCCC(=O)O,106%,90.4%,95.7,108,93.3%,96.8,93.9%,109%,109%,114%,93.2,106,–,92.7,92,104,100,118%,93.1%,95.8
CCCCOCCOCCOCc1cc2c(cc1Br)OCO2,97.1%,92.6%,99.7,106,94.9%,93.2,97.8%,89.9%,106%,106%,92,104,–,76.7,96.3,98.8,98.5,-60.6% (active),92.3%,99.8
CC(=O)Nc1ccc(Sc2ccc(NC(C)=O)cc2)cc1,98.9%,91.2%,84.1,106,95.9%,65.5,105%,96.5%,96.3%,102%,98.9,96.3,–,81,92.2,95.9,95.3,106%,71.6%,89.8
CC(=O)/C(=C\c1ccc(Cl)cc1)c1ccccc1,10.3%,2.71% (active),37.4,29.7,13.6%,21.9,-35.6% (active),29.2%,0.385% (active),65%,39.3,32.9,–,52.2,57.1,29.6,15.6,15.7%,11.9%,11.1
Clc1cc(Cl)c(OCCCCCCN2CCNCC2)c(Cl)c1,-32% (active),-34.1% (active),52.7,49.8,8% (active),46.1,-15.6% (active),-54.4% (active),-66.2% (active),-12.6% (active),65.2,63.3,–,73.2,65.9,47.2,32.3,48.1%,-9.72% (active),10.7
